PubChem BioAssay
The source made the active and inactive calls.

Key:
[1] = tested on: Plasmodium falciparum Sir2 (PF13_0152, Sir2A); experiment: pfSir2 binders on small-molecule microarrays, primary screen, biochemical, small-molecule microarray, 635 nm fluorescence (AID 1098); conditions: small-molecule microarray binding, fluorescence 635 nm; higher = more signal;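 further: score merges spot fluorescence intensity with its signal-to-noise ratio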
[2] = small-molecule microarray binders of probe aDKK1, primary screen, biochemical, biotinylated probe, 635/667 nm fluorescence (AID 1099); conditions: higher = more signal;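 further: score merges 667nm spot fluorescence with signal to noise across triplicate slides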
[3] = small-molecule microarray binders of probe aCHRDL2, primary screen, biochemical, biotinylated probe, 635/667 nm fluorescence (AID 1100); conditions: higher = more signal
[4] = splicing luciferase reporter signal modulators, primary screen, spliceosome inhibition project, cell-based, HEK293, splice +/- reporter (AID 1101); conditions: luminescence, 24 h, higher = more signal, called active from +8 up or from −8 down;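 further: HEK293 cells carrying a splicing-competent luciferase reporter gene; test concentration not given here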
[5] = target: Fibroblast growth factor 10 (Homo sapiens) (UniProt O15520); experiment: FGF10 binders on small-molecule microarrays, primary screen, biochemical, small-molecule microarray, 635 nm fluorescence (AID 1102); conditions: FGF10 binding, fluorescence 635 nm, higher = more signal
[6] = tested on: glycogen synthase kinase-3 (GSK3A per assay name; protocol says GSK3B); experiment: GSK3 binders on small-molecule microarrays, primary screen, biochemical, small-molecule microarray, 635 nm fluorescence, GSK3A (AID 1103); conditions: small-molecule microarray binding, fluorescence 635 nm; higher = more signal; further: the record names both GSK3A and GSK3B
[7] = target: Epidermal growth factor receptor (Homo sapiens) (UniProt P00533); experiment: EGFR binders on small-molecule microarrays, primary screen, biochemical, small-molecule microarray, 635 nm fluorescence (AID 1104); conditions: EGFR binding, higher = more signal;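 further: score merges 667 nm emission intensity with spot signal to noise over triplicate slides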
[8] = target: Follistatin-related protein 3 (Homo sapiens) (UniProt O95633); experiment: FSTL3 binders on small-molecule microarrays, primary screen, biochemical, small-molecule microarray, 635 nm fluorescence (AID 1105); conditions: FSTL3 binding, higher = more signal;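 further: score merges emission near 667 nm and signal to noise per printed spot across three slides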
[9] = target: Dickkopf-related protein 1 (Homo sapiens) (UniProt O94907); experiment: DKK1 binders on small-molecule microarrays, primary screen, biochemical, small-molecule microarray, 635 nm fluorescence scan (AID 1106); conditions: DKK1 binding, higher = more signal;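 further: score merges emission near 667 nm with signal to noise over three replicate slides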
[10] = tested on: Inhibin beta A chain (activin A); experiment: INHBA (activin A) binders on microarrays, primary screen, biochemical, small-molecule microarray, 635 nm fluorescence scan (AID 1107); conditions: small-molecule microarray binding, higher = more signal;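 further: mouse activin A protein probed at 4.33 µg/mL on printed slides; score merges bound-protein fluorescence near 667 nm with spot signal-to-noise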
[11] = tested on: Human papillomavirus type 1a protein E7 (residues 44-93); experiment: HPV1a E7 fragment binders on microarrays, primary screen, biochemical, small-molecule microarray, residues 44-93, 635 nm fluorescence (AID 1108); conditions: small-molecule microarray binding, fluorescence 635 nm; higher = more signal;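 further: E7 fragment applied at 1 µg/mL in TBST for 1 h at 4 C; score combines spot fluorescence with its signal to noise ratio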
[12] = modulators of HCV replicon luciferase signal, primary screen, HCV replication inhibitor project, Huh7 cells, luciferase reporter (AID 1109); conditions: 48 h, higher = more signal;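 further: huh7 hepatoma cells harbouring a luciferase neomycin HCV replicon reporter; luciferase luminescence as measure of HCV replicon replication; test concentration not given here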
[13] = target: Left-right determination factor 2 (Homo sapiens) (UniProt O00292); experiment: LEFTY2 binders on small-molecule microarrays, primary screen, biochemical, small-molecule microarray, 635 nm fluorescence scan (AID 1110); conditions: LEFTY2 binding, higher = more signal
[14] = target: Calmodulin-1 (Homo sapiens) (UniProt P0DP23); experiment: CALM1 binders on microarrays, EGTA buffer, profiling panel, biochemical, small-molecule microarray, Cy5-labelled CALM1 (AID 1111); conditions: Cy5-CALM1 binding fluorescence, higher = more signal;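 further: labelled calmodulin applied in Tris saline Tween buffer holding calcium plus EGTA and DTT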
[15] = target: Calmodulin-1 (Homo sapiens) (UniProt P0DP23); experiment: calcium-bound CALM1 binders on microarrays, profiling panel, artefact control for SMM control-protein annotation, biochemical, small-molecule microarray, Cy5-labelled CALM1, plus calcium (AID 1112); conditions: Cy5-CALM1 binding fluorescence, higher = more signal;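 further: score merges spot fluorescence with signal to noise from triplicate slides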
[16] = small-molecule microarray binders of probe aWnt5a, primary screen, biochemical, biotinylated probe, 635/667 nm fluorescence (AID 1113); conditions: higher = more signal;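 further: score merges 667 nm fluorescence intensity with signal-to-noise per printed feature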
[17] = small-molecule microarray binders of probe aShh, primary screen, biochemical, biotinylated probe, 635/667 nm fluorescence (AID 1114); conditions: higher = more signal;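 further: probe is biotin-labelled aShh protein from a stem cell growth factor screen; measures binding of labelled protein to compounds printed on the slide; score merges feature fluorescence at 667 nm with signal-to-noise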
[18] = small-molecule microarray binders of probe aNog, primary screen, biochemical, biotinylated probe, 635/667 nm fluorescence (AID 1115); conditions: higher = more signal;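 further: probe is biotinylated aNog protein used at 0.15 µg/mL for 1 h at 4 C; z-score combines 667 nm fluorescence of each spot with its signal to noise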
[19] = target: Torsin-1A-interacting protein 1 (Homo sapiens) (UniProt Q5JTV8); experiment: LAP1 binders from COS7 cell lysate, primary screen, small-molecule microarray, 635/667 nm fluorescence (AID 1116); conditions: COS7-hLAP1 lysate binding, 635 nm fluorescence, higher = more signal
[20] = target: Alpha-bungarotoxin (Bungarus multicinctus) (UniProt P60615); experiment: alpha-bungarotoxin binders on microarray, profiling panel, artefact control for SMM control protein annotation, biochemical, small-molecule microarray, Alexa647 label, 635/667 nm fluorescence (AID 1117); conditions: alpha-BTX-A647 binding fluorescence, higher = more signal
Alpha-bungarotoxin (Bungarus multicinctus), sequence (P60615 whole entry, looked up): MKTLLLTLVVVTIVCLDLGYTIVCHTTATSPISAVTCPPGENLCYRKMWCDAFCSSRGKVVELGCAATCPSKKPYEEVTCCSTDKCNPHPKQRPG

Left-right determination factor 2 (Homo sapiens), sequence (O00292 whole entry, looked up): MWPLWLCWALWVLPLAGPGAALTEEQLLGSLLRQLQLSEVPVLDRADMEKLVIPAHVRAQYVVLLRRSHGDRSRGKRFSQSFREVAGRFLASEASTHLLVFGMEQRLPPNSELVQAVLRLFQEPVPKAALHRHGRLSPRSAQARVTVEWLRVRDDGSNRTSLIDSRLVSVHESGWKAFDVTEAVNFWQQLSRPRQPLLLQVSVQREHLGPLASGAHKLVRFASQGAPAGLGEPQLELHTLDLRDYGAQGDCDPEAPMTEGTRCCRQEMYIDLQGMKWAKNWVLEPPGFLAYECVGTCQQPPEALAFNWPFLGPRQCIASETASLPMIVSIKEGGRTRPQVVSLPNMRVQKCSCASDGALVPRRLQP
Follistatin-related protein 3 (Homo sapiens), sequence (O95633 whole entry, looked up): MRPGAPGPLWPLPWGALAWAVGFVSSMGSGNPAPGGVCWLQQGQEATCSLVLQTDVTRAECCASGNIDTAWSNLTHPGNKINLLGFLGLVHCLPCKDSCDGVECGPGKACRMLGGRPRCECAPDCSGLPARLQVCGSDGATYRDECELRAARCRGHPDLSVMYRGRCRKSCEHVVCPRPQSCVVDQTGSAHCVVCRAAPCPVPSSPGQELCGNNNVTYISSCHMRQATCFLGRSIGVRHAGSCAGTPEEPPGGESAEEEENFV
Torsin-1A-interacting protein 1 (Homo sapiens), sequence (Q5JTV8 whole entry, looked up): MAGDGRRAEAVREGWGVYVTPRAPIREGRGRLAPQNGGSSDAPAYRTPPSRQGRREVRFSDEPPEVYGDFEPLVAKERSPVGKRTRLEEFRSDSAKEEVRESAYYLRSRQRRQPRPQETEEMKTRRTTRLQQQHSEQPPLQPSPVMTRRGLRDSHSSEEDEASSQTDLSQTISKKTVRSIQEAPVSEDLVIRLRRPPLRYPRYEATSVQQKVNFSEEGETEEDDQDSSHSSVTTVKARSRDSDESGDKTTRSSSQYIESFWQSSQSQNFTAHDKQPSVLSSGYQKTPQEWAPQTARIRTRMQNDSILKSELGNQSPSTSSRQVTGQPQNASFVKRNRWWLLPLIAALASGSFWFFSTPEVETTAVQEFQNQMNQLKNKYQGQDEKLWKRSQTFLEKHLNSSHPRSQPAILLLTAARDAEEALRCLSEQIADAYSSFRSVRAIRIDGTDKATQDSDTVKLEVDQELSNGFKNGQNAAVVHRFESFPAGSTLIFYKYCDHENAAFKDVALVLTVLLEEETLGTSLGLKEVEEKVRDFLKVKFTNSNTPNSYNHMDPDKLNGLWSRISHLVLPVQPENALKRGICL
Epidermal growth factor receptor (Homo sapiens), sequence (P00533 whole entry, looked up): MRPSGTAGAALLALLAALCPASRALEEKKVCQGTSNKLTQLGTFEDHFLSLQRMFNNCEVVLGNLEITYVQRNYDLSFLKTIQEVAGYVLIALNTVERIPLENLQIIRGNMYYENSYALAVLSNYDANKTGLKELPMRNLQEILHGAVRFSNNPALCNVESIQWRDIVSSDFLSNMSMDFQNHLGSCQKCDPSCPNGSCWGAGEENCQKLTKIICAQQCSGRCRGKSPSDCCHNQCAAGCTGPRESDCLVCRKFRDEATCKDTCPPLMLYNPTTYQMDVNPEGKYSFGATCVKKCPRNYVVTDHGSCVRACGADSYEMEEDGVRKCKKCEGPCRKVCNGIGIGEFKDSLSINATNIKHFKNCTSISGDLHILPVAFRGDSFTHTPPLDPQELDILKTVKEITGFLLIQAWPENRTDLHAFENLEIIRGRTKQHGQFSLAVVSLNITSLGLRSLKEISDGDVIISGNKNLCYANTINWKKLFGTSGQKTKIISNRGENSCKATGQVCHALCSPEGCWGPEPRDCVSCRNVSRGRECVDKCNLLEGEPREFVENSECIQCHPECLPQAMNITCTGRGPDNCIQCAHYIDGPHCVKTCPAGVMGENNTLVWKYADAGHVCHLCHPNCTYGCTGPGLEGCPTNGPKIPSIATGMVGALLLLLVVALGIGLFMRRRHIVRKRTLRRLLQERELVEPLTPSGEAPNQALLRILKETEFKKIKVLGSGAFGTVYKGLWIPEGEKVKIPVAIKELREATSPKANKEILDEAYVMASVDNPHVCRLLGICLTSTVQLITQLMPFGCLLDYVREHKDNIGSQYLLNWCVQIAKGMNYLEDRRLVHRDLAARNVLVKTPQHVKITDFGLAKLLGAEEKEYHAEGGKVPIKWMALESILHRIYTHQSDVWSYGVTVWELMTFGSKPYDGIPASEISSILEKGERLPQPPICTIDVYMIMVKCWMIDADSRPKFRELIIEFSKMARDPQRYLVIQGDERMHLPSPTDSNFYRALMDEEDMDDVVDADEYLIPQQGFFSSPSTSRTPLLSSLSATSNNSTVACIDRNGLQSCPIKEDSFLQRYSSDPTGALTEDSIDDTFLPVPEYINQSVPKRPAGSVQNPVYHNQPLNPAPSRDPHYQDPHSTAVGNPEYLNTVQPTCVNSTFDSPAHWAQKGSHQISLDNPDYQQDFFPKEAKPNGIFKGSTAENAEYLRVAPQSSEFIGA
Fibroblast growth factor 10 (Homo sapiens), sequence (O15520 whole entry, looked up): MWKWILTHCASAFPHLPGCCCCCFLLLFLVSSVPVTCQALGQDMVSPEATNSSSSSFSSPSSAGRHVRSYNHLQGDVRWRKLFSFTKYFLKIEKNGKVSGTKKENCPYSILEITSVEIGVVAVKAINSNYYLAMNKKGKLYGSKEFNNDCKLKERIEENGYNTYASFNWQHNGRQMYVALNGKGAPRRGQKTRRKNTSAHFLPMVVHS
Dickkopf-related protein 1 (Homo sapiens), sequence (O94907 whole entry, looked up): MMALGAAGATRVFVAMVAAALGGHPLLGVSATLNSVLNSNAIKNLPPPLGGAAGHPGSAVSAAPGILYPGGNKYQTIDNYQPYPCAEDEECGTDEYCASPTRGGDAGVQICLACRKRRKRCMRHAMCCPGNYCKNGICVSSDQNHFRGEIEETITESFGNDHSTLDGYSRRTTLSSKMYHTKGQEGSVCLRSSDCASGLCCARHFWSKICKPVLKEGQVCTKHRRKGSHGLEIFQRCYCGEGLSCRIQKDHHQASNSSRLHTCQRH

| SMILES | composite z-score [1] | composite z-score [2] | composite z-score [3] | z-score [4] | composite z-score [5] | composite z-score [6] | composite z-score [7] | composite z-score [8] | composite z-score [9] | composite z-score [10] | composite z-score [11] | z-score [12] | composite z-score [13] | composite z-score [14] | composite z-score [15] | composite z-score [16] | composite z-score [17] | composite z-score [18] | composite z-score [19] | composite z-score [20] |
| --- | --- | --- | --- | --- | --- | --- | --- | --- | --- | --- | --- | --- | --- | --- | --- | --- | --- | --- | --- | --- |
| COCCCNC(=O)[C@@H]1c2ccccc2C(=O)N(Cc2cc(F)cc(C(F)(F)F)c2)[C@H]1c1ccc(CO)cc1 | 1.69 | -0.0674 | 0.998 | -0.0265 (inactive) | -1.38 | -1.72 | -1.47 | -1.13 | -1.35 | -0.104 | -1.6 | -0.252 | -1.36 | -0.365 | -0.167 | -0.212 | -0.153 | -0.285 | -1.13 | -0.4 |
| CC(C)C[C@@H]1NC(=O)[C@@]23C(=O)N[C@@H](Cc4ccccc4)C2[C@H](C)[C@@]2(C)O[C@H]2C3/C=C/C/C=C\CNC(=O)[C@@H]2CCCN2C1=O (stereo not given in full) | 0.324 | -0.277 | -0.719 | -0.358 (inactive) | 0.0165 | -0.623 | 0.0731 | 0.361 | 0.534 | 1.42 | -0.282 | -0.972 | 0.283 | -0.749 | -0.721 | -0.124 | -0.138 | -0.219 | -0.22 | -0.442 |
| C[N+](C)(C)CCCCCCNC(=O)[C@H]1C[C@H]2C(=O)N3CCC[C@H]3C(=O)N2[C@H]1c1cccc(OCCO)c1 | 1.66 | 0.273 | -0.155 | 0.592 (inactive) | 0.755 | 1.23 | 0.907 | 1.3 | 0.705 | 0.959 | 0.809 | 0.609 | 1.46 | -0.205 | -1.14 | -0.135 | 0.171 | -0.381 | 1.67 | 0.0895 |
| C=CCOC(=O)[C@@H]1[C@H]2C(=O)O[C@H](c3ccccc3)[C@H](c3ccccc3)N2[C@H](c2ccc(OCCOC(=O)[C@@H]3C[C@@H]4C(=O)N[C@@H](CCCCNC(C)=O)C(=O)N4[C@@H]3c3ccc(O)cc3)cc2)[C@@]12C(=O)Nc1ccc(I)cc12 | 1.58 | -0.219 | -0.249 | 0.0887 (inactive) | 1.43 | 1.27 | 1.12 | 1.35 | 0.616 | 0.499 | 1.41 | -0.66 | 0.722 | 0.743 | -0.342 | -0.0684 | 0.0098 | -0.192 | 0.6 | 0.831 |
| N#Cc1ccc(NN2C(C(O)c3ccco3)C=CC3C(=O)N(c4ccccc4)C(=O)C32)cc1 (stereo not given) | 0.939 | 0.565 | 0.843 | 1.07 (inactive) | 0.505 | -0.202 | 0.0343 | 0.0837 | 0.18 | 0.921 | -0.345 | -0.36 | -0.0879 | 0.144 | -0.539 | 0.0012 | -0.0035 | 0.531 | -0.247 | 0.518 |
| COCCOC(=O)N1C(=O)[C@@]2(c3cc(C#CCC(C(=O)OC)C(=O)OC)ccc31)[C@H](c1ccc(OCCO)cc1)N1[C@H](c3ccccc3)[C@H](c3ccccc3)OC(=O)[C@H]1[C@@H]2C(N)=O | 1.46 | 0.0751 | 0.443 | -1.6 (inactive) | 1.1 | 1.24 | 0.603 | 1.26 | 0.57 | 0.324 | 1.35 | -1.12 | 0.535 | 1.61 | 0.193 | -0.0718 | 0.0639 | 0.129 | -0.189 | 0.992 |
| Cc1ccc(S[C@]2(C(=O)O)CC(=O)N(Cc3ccccc3C(F)(F)F)[C@@H]2c2ccc(CO)cc2)cc1 | -0.809 | -0.0885 | 1.08 | 0.0922 (inactive) | -0.628 | -0.926 | -1.01 | -0.894 | -1.03 | 1 | 0.973 | 0.0788 | -0.587 | -0.317 | 0.228 | -0.176 | -0.138 | -0.321 | 0.914 | -0.115 |
| CN(C)CCCN1C(=O)[C@@]2(Cc3ccccc31)c1ccccc1C(=O)N(Cc1ccccc1)[C@H]2c1ccc(CO)cc1 | 0.74 | -0.152 | 0.113 | -0.773 (inactive) | -0.622 | 0.54 | -0.306 | 0.408 | 0.0366 | 0.799 | 0.118 | -1.2 | -0.0359 | 0.505 | -0.258 | -0.252 | -0.289 | -0.288 | -0.123 | 0.648 |
| Cc1cc(C)c(C(O)C2C=CC3C(=O)N(c4ccccc4)C(=O)C3N2Nc2ccc([N+](=O)[O-])cc2)c(C)c1 (stereo not given) | 1.55 | 0.74 | 0.911 | 0.311 (inactive) | 0.693 | 1.3 | 0.326 | 1.45 | 0.275 | 0.471 | 1.44 | 0.49 | 0.38 | 1.84 | 0.469 | -0.131 | 0.0328 | 1.21 | 1.29 | 2.19 |
